# PubChem BioAssay (NCATS)
# Results filed as inconclusive are left out. Entries that show only a call come without a potency. Values without a mark were called inactive. Active and inactive are the calls of the source. Unless noted, calls come from the whole dose curve; as a rule, active = well fitted curve in the direction sought with a large enough effect; inconclusive = small, poorly fitted or top-dose-only effect, or another doubt; inactive = no such curve, though single readings can be large; an effect the other way counts as inactive or inconclusive.
# Tests used:
# [1] = biological target: Calcium and integrin-binding protein 1 (Homo sapiens) (UniProt Q99828); assay: Primary qHTS for Identification of Calcium Integrin Binding Protein 1 (CIB1) Competitor (AID 1508620); details: CIB1-GST / FITC-alphaIIb peptide fluorescence polarization; series mostly up to 57.7 µM;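 note: GST tagged CIB1 binding a fluorescein labelled alphaIIb integrin peptide tracer; top concentration of the series differs between compounds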
# Chain of Calcium and integrin-binding protein 1 (Homo sapiens) (Q99828 whole entry, looked up): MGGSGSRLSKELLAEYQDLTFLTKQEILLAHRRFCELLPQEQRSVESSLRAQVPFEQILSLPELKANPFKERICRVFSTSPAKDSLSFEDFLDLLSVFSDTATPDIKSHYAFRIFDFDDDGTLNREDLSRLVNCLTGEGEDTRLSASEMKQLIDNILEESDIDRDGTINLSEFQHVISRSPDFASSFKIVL
# Summary of the method: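 Fluorescence polarization competition: GST-tagged CIB1 (1 uM final) preincubated with compound 15 min at room temperature, then FITC-labelled alphaIIb peptide (100 nM final) added. After 15 min at room temperature, polarization read at Ex 480/Em 540.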
# [2] = Primary qHTS for small molecule stabilizers of the endoplasmic reticulum resident proteome: Secreted ER Calcium Modulated Protein (SERCaMP) assay (AID 1508630); details: SH-SY5Y GLuc-SERCaMP (Gaussia luciferase released on ER calcium loss) secretion, thapsigargin, luminescence; series mostly up to 38.4 µM; note: potency is the fitted concentration of half-maximal effect
# Summary of the method: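 GLuc-SERCaMP-expressing SH-SY5Y cells, pretreated 16 h with compound, are challenged with thapsigargin to empty ER calcium stores; after 4 h, coelenterazine is added directly to the medium and luminescence is imaged.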
# [3] = Counterscreen qHTS for small molecule stabilizers of the endoplasmic reticulum resident proteome: GLuc-NoTag assay (AID 1508627); details: Gaussia luciferase NoTag secretion counterscreen, luminescence, thapsigargin 100 nM for final 4 h; series mostly up to 76.4 µM;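 note: SH-SY5Y cells given compound then 100 nM thapsigargin to empty ER calcium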
# Summary of the method: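 SH-SY5Y cells stably expressing constitutively secreted GLuc without SERCaMP tag, exposed to compound for 19 hr, then to 100 nM thapsigargin for 4 hr at 37C. Medium luciferase was read by coelenterazine luminescence without lysis.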
# [4] = Cell Viability qHTS for small molecule stabilizers of the endoplasmic reticulum resident proteome (AID 1508629); details: cell viability counter-screen, 100 nM thapsigargin for final 4 h;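 note: human SH-SY5Y neuroblastoma cells carrying the GLuc-SERCaMP reporter; compound exposure about 46 h in total before the viability read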
# [5] = Confirmatory qHTS for small molecule stabilizers of the endoplasmic reticulum resident proteome: Secreted ER Calcium Modulated Protein (SERCaMP) assay (AID 1508628); details: SERCaMP secreted luciferase ER calcium/proteostasis reporter; series mostly up to 76.3 µM; note: nearly all actives have a fitted effect of over 40% in size; note: potency is the fitted concentration of half-maximal effect
# Summary of the method: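 We seeded SH-SY5Y-GLuc-SERCaMP cells, added compounds (three concentrations in the primary run, eleven up to 76.6 uM in confirmation), incubated 16 h, depleted ER calcium with thapsigargin, and read luciferase 4 h later.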
# [6] = biological target: Cytochrome P450 2D6 (Homo sapiens) (UniProt P10635); assay: Cytochrome P450 family 2 subfamily D member 6 (CYP2D6) small molecule antagonists: luciferase biochemical (cell-free) qHTS assay (AID 1645840; active = well fitted curve in the direction sought with a large enough effect in the repeat runs; an effect the other way counts as inactive or inconclusive; note: nearly all actives have a fitted effect of over 55% in size; note: potency is the fitted concentration of half-maximal effect); details: P450-Glo CYP2D6 enzyme, luciferin luminescence, 1 h; series mostly up to 57.4 µM
# Chain of Cytochrome P450 2D6 (Homo sapiens) (P10635 whole entry, looked up): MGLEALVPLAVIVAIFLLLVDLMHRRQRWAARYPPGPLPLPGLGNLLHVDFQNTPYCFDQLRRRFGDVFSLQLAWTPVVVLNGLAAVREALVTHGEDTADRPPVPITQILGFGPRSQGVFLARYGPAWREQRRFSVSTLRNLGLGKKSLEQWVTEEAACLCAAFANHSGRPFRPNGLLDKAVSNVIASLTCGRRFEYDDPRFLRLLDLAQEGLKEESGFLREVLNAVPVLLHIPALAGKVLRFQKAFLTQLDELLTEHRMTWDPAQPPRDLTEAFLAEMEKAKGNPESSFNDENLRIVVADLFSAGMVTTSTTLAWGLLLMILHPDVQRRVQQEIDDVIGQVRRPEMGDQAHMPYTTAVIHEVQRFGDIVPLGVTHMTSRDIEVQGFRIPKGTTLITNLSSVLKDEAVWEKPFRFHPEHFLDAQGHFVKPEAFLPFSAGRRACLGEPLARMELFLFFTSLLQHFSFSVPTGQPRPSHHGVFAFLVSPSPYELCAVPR
# Summary of the method: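 P450-Glo luminescent screen: recombinant CYP2D6 enzyme–proluciferin substrate mix preincubated with compound 10 min at room temperature, then NADPH regeneration added for 1 h at room temperature. Detection reagent added for 20 min; luciferin light read as relative luminescence units.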
structure (smiles),measurement,setting,value
C=CCON=C(C[C@H]1O[C@@H]2O[C@]3(C)CC[C@@H]4[C@H](C)CC[C@@H]([C@H]1C)[C@@]24OO3)[C@H]1O[C@@H]2O[C@]3(C)CC[C@H]4[C@H](C)CC[C@@H]([C@@H]1C)[C@@]24OO3,outcome,[1],inactive
same,Potency,[2],inactive
C[C@](O)(COc1ccc(C#N)cc1)C(=O)Nc1ccc(C#N)c(C(F)(F)F)c1,outcome,[1],inactive
same,Potency,[2],inactive
CC(O)=C(C#N)C(=O)Nc1cc(Br)ccc1Br,outcome,[1],inactive
same,Potency,[2],inactive
CC(C)[C@]12O[C@H]1[C@@H]1O[C@]13[C@]1(O[C@H]1C[C@H]1C4=C(CC[C@@]13C)C(=O)OC4)[C@@H]2O,outcome,[1],inactive
same,Potency,[2],inactive
CC[C@@H]1[C@@H](C)O[C@@](O)([C@@H](C)[C@H](O)[C@H](C)[C@H]2OC(=O)C=CC=C[C@@H](C)[C@@H]([C@@H](C)[C@@H](O)[C@H](C)[C@@]3(O)C[C@H](O[C@H]4C[C@H](O)[C@H](O)[C@H](C)O4)[C@H](CC)[C@@H](C)O3)OC(=O)C=CC=C[C@@H]2C)C[C@H]1O[C@H]1C[C@H](O)[C@H](O)[C@H](C)O1,outcome,[1],inactive
same,Potency,[2],inactive
CCCC[N+]1(C)[C@H]2CC(OC(=O)[C@H](CO)c3ccccc3)C[C@H]1[C@H]1O[C@H]12 (some centres not stated),outcome,[1],inactive
same,Potency,[2],inactive
c1ccc2c(CN3CCNCC3)cccc2c1,outcome,[1],inactive
same,Potency,[3],inactive
same,max response,[4],15%
Cc1c(C(=O)c2cccc3ccccc23)c2cccc3c2n1[C@H](CN1CCOCC1)CO3,outcome,[1],inactive
same,"activity change, negative = inhibition",[2],-12% [at 3.88 µM]
CN1CCN(c2ccc([N+](=O)[O-])c3no[n+]([O-])c23)CC1,outcome,[1],inactive
same,Potency,[3],inactive
same,Potency,[5],inactive
COc1cccc2c1[C@]13CCN(CC4CC4)[C@H](C2)[C@]1(OC)CCC(=O)C3,outcome,[1],inactive
same,Potency,[2],inactive
C=C[C@@H]1CN2CCC1C[C@H]2[C@H](O)c1ccnc2ccccc12 (some centres not stated),outcome,[1],inactive
same,Potency,[2],inactive
CCCN1CCO[C@@H]2c3cc(O)ccc3OC[C@@H]21,outcome,[1],inactive
same,Potency,[2],inactive
N=c1c2c(-c3ccccc3)c(-c3ccccc3)n(Cc3ccccc3)c2ncn1C1CCC(O)CC1 (configuration not stated),outcome,[1],inactive
same,Potency,[2],inactive
COC[C@H]1OC(=O)c2coc3c2[C@@]1(C)C1=C(C3=O)[C@@H]2CC[C@H](O)[C@@]2(C)C[C@@H]1OC(C)=O,outcome,[1],inactive
same,Potency,[2],inactive
COc1ccc2c(c1)[C@]13CCCCC1C(C2)N(C)CC3 (some centres not stated),outcome,[1],inactive
same,Potency,[2],0.473 µM (active)
Nc1ccc(N=Nc2ccccc2)cc1,outcome,[1],inactive
same,Potency,[3],inactive
same,Potency,[5],44.7 µM (active)
same,max response,[4],1.98%
same,Potency,[6],41.1 µM (active)
C[C@@H]1O[C@@H](O[C@@H]2C=C3CC[C@@H]4[C@@H](CC[C@]5(C)[C@H](c6ccc(=O)oc6)CC[C@@]45O)[C@@]3(C)CC2)[C@H](O)[C@H](O)[C@H]1O,outcome,[1],inactive
same,Potency,[2],inactive
O=[N+]([O-])c1ncc[nH]1,outcome,[1],inactive
same,Potency,[2],inactive
C[C@H]([C@H](O)CCC(C)(C)O)[C@H]1CC[C@@]2(O)C3=CC(=O)[C@@H]4C[C@@H](O)[C@@H](O)C[C@]4(C)[C@@H]3CC[C@]12C,outcome,[1],inactive
same,Potency,[2],inactive
NC1=NC(=O)N2CC12 (configuration not stated),outcome,[1],inactive
COc1ccc(CC2NCCc3cc(OC)c(OC)cc32)cc1OC (configuration not stated),outcome,[1],inactive
same,Potency,[2],inactive
Cc1ccccc1-n1c(Cn2cnc3c(N)ncnc32)nc2cccc(C)c2c1=O,outcome,[1],inactive
same,Potency,[2],inactive
O=S(=O)(F)Cc1ccccc1,outcome,[1],inactive
same,Potency,[2],inactive
CCOC(=O)c1c(C(C#N)=CN)c2ccc(Cl)c(Cl)c2n1C,outcome,[1],inactive
same,Potency,[2],inactive
C[C@@H]1CC[C@H]2[C@@H](C)C(=O)O[C@@H]3O[C@@]4(C)CC[C@H]1[C@]32OO4,outcome,[1],inactive
same,Potency,[2],inactive
Cc1[nH]nc2ccc(-c3cncc(OC[C@@H](N)Cc4c[nH]c5ccccc45)c3)cc12,outcome,[1],inactive
same,Potency,[2],inactive
same,Potency,[6],3.79 µM (active)
C[C@]12CCC(=O)C(O)=C1CC[C@@H]1[C@H]3CCC(=O)[C@@]3(C)CC[C@@H]12,outcome,[1],inactive
same,Potency,[2],inactive
CC(C)N(CCNC(=O)CN1CCCC1=O)C(C)C,outcome,[1],inactive
same,Potency,[2],inactive
same,Potency,[6],inactive
